The panel holds about 83,000 compounds, 20% with a hit somewhere; the sample as a whole holds those more often.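 Step 1: grow cells in 96-well plates. Step 2: add test compound at a single concentration. Step 3: incubate 48 h. Step 4: record percent growth.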 The source made the active and inactive calls. Rule for the calls: active = growth percent below 10; inactive = the rest.
Assays:
Test in all cases: NCI-60 one-dose screen, 48 h (100 = growth as untreated, 0 = no growth, -100 = all killed)
RPMI-8226 leukemia = settings: 10 µM unless noted
OVCAR-8 ovarian = settings: 10 µM unless noted
OVCAR-5 ovarian = settings: 10 µM unless noted
OVCAR-4 ovarian = settings: 10 µM unless noted
SK-OV-3 ovarian = settings: 10 µM unless noted
IGROV1 ovarian = settings: 10 µM unless noted
OVCAR-3 ovarian = settings: 10 µM unless noted
HS 578T breast = settings: 10 µM unless noted
NCI/ADR-RES ovarian = settings: 10 µM unless noted
T-47D breast = settings: 10 µM unless noted
BT-549 breast = settings: 10 µM unless noted
MDA-MB-435 melanoma = settings: 10 µM unless noted
SW-620 colon = settings: 10 µM unless noted
MCF7 breast = settings: 10 µM
HCT-116 colon = settings: 10 µM unless noted
HCC-2998 colon = settings: 10 µM unless noted
KM12 colon = settings: 10 µM unless noted

Measured: growth

COc1ccc(N(C)c2nc(N)nc3sc4c(c23)CCCC4)cc1
active: OVCAR-3 ovarian 1.77% | NCI/ADR-RES ovarian 2.25% | MDA-MB-435 melanoma -9.59% | HCT-116 colon 1.18% | HCC-2998 colon 7.08% | KM12 colon 7.2%
inactive: RPMI-8226 leukemia 25.3% | OVCAR-8 ovarian 14% | OVCAR-5 ovarian 49.8% | OVCAR-4 ovarian 36.2% | SK-OV-3 ovarian 20.7% | IGROV1 ovarian 17.2% | HS 578T breast 26.9% | T-47D breast 70.3% | BT-549 breast 24% | SW-620 colon 28.7% | MCF7 breast 15.2%

CSc1nc2c(c(=O)[nH]1)N=C1c3ccccc3C(=O)C1C(c1ccc(F)cc1)N2 (stereo unspecified)
inactive: RPMI-8226 leukemia 68.4% | OVCAR-8 ovarian 78.9% | OVCAR-5 ovarian 93.6% | OVCAR-4 ovarian 41.2% | SK-OV-3 ovarian 79.4% | IGROV1 ovarian 58.3% | OVCAR-3 ovarian 21.7% | HS 578T breast 66.8% | NCI/ADR-RES ovarian 57.5% | T-47D breast 72.9% | BT-549 breast 97.2% | SW-620 colon 54.5% | MCF7 breast 40.4% | HCT-116 colon 48.4% | HCC-2998 colon 64.9% | KM12 colon 41.7%
active: MDA-MB-435 melanoma -2.38%

CC(=O)c1ccc2oc(=O)n(Cc3ccc(C#N)cc3)c(=O)c2c1
inactive: RPMI-8226 leukemia 106% | OVCAR-8 ovarian 103% | OVCAR-5 ovarian 103% | OVCAR-4 ovarian 96.3% | SK-OV-3 ovarian 119% | IGROV1 ovarian 108% | OVCAR-3 ovarian 117% | HS 578T breast 103% | NCI/ADR-RES ovarian 110% | T-47D breast 104% | BT-549 breast 102% | MDA-MB-435 melanoma 99.3% | SW-620 colon 100% | MCF7 breast 98.9% | HCT-116 colon 110% | HCC-2998 colon 102% | KM12 colon 102%

Cc1nc2ccccc2c(/C=C/c2ccc(F)cc2)c1C(N)=O
inactive: RPMI-8226 leukemia 96.1% | OVCAR-8 ovarian 104% | OVCAR-5 ovarian 105% | OVCAR-4 ovarian 95.5% | SK-OV-3 ovarian 105% | IGROV1 ovarian 97.4% | OVCAR-3 ovarian 107% | HS 578T breast 106% | NCI/ADR-RES ovarian 111% | T-47D breast 90.8% | BT-549 breast 97.4% | MDA-MB-435 melanoma 107% | SW-620 colon 105% | MCF7 breast 69.7% | HCT-116 colon 98.3% | HCC-2998 colon 128% | KM12 colon 101%

COc1cc(C(=O)O/N=C(\N)Cc2cccc3ccccc23)cc(OC)c1OC
inactive: OVCAR-5 ovarian 48% | OVCAR-4 ovarian 66.8% | SK-OV-3 ovarian 69.2% | IGROV1 ovarian 46.9% | HS 578T breast 26% | NCI/ADR-RES ovarian 59.8% | BT-549 breast 56.4%
active: RPMI-8226 leukemia -36.4% | OVCAR-8 ovarian 1.62% | OVCAR-3 ovarian 6.38% | T-47D breast -73.1% | MDA-MB-435 melanoma -85.2% | SW-620 colon -76.7% | MCF7 breast -85.7% | HCT-116 colon -71.4% | HCC-2998 colon -82.5% | KM12 colon -68.4%

COc1cccc(C(=O)NC(c2ccc(C)cc2)c2cc(Cl)c3cccnc3c2O)c1 (stereo unspecified)
active: OVCAR-8 ovarian 1.23% | IGROV1 ovarian -5.14% | NCI/ADR-RES ovarian 6.12% | T-47D breast 6.13% | HCC-2998 colon 7.35%
inactive: RPMI-8226 leukemia 15.5% | OVCAR-5 ovarian 38.6% | OVCAR-4 ovarian 24.9% | SK-OV-3 ovarian 16.2% | OVCAR-3 ovarian 30% | HS 578T breast 34.5% | BT-549 breast 12.3% | MDA-MB-435 melanoma 19.4% | SW-620 colon 14.1% | MCF7 breast 17.9% | HCT-116 colon 19.2% | KM12 colon 20.7%

CN1CCN(Cc2ccc(NC(=O)c3[nH]ncc3Nc3cc(OC4CCCC4)ncn3)cc2)CC1
inactive: RPMI-8226 leukemia 16.9% | OVCAR-8 ovarian 42.6% | OVCAR-5 ovarian 50.5% | OVCAR-4 ovarian 59.2% | IGROV1 ovarian 35% | OVCAR-3 ovarian 11.2% | HS 578T breast 32.8% | NCI/ADR-RES ovarian 44% | T-47D breast 64.1% | BT-549 breast 12.5% | MDA-MB-435 melanoma 41.5% | SW-620 colon 15.8% | MCF7 breast 10.7% | HCC-2998 colon 28.7% | KM12 colon 21.9%
active: SK-OV-3 ovarian 4.89% | HCT-116 colon 4.66%

Oc1ccc(-c2nc(-c3ccc4oc5ccc(-c6[nH]c(-c7ccc(O)cc7)nc6-c6ccccc6)cc5c4c3)c(-c3ccccc3)[nH]2)cc1
inactive: RPMI-8226 leukemia 19.8% | OVCAR-8 ovarian 72.8% | OVCAR-5 ovarian 74.3% | OVCAR-4 ovarian 52.9% | SK-OV-3 ovarian 87% | IGROV1 ovarian 34.1% | OVCAR-3 ovarian 43.6% | HS 578T breast 66.8% | NCI/ADR-RES ovarian 72.3% | T-47D breast 46.8% | BT-549 breast 57.2% | MDA-MB-435 melanoma 43.5% | SW-620 colon 54.7% | MCF7 breast 50.7% | HCT-116 colon 31.3% | HCC-2998 colon 62.3% | KM12 colon 50.8%

CCOC(=O)C1=C(C)N=c2s/c(=C\c3cc(Cl)ccc3O)c(=O)n2C1c1ccc(OC)cc1 (stereo unspecified)
inactive: RPMI-8226 leukemia 78.6% | OVCAR-8 ovarian 90.4% | OVCAR-5 ovarian 93.1% | OVCAR-4 ovarian 94.7% | SK-OV-3 ovarian 104% | IGROV1 ovarian 87.6% | OVCAR-3 ovarian 95.5% | HS 578T breast 117% | NCI/ADR-RES ovarian 85.6% | T-47D breast 82% | BT-549 breast 102% | MDA-MB-435 melanoma 107% | SW-620 colon 103% | MCF7 breast 93.2% | HCT-116 colon 72.2% | HCC-2998 colon 98.6% | KM12 colon 94.2%

Nc1nc(Nc2cccc(F)c2)nc2ccccc12
inactive: OVCAR-8 ovarian 55.9% | OVCAR-5 ovarian 54.1% | OVCAR-4 ovarian 40.4% | SK-OV-3 ovarian 72.7% | IGROV1 ovarian 28% | OVCAR-3 ovarian 50.6% | HS 578T breast 63.9% | NCI/ADR-RES ovarian 38.1% | T-47D breast 41.5% | BT-549 breast 75.7% | MDA-MB-435 melanoma 18.6% | SW-620 colon 35.1% | MCF7 breast 41.5% | HCT-116 colon 23.1% | KM12 colon 59.2%
active: RPMI-8226 leukemia 0.232% | HCC-2998 colon -59.9%

O=NN(C(=O)NC1CCC(C(=O)O)CC1)C1CCC(C(=O)O)CC1 (stereo unspecified)
inactive: RPMI-8226 leukemia 81.8% | OVCAR-8 ovarian 99.7% | OVCAR-5 ovarian 97.4% | OVCAR-4 ovarian 95.8% | SK-OV-3 ovarian 114% | IGROV1 ovarian 107% | OVCAR-3 ovarian 113% | HS 578T breast 107% | NCI/ADR-RES ovarian 108% | T-47D breast 103% | BT-549 breast 125% | MDA-MB-435 melanoma 106% | SW-620 colon 105% | MCF7 breast 93% | HCT-116 colon 104% | HCC-2998 colon 104% | KM12 colon 108%

O=S(=O)(c1ccc(NC(=S)NC23CC4CC(CC(C4)C2)C3)cc1)N1CCCCC1
inactive: OVCAR-8 ovarian 82.9% | OVCAR-5 ovarian 94.4% | OVCAR-4 ovarian 86.4% | SK-OV-3 ovarian 106% | IGROV1 ovarian 94.3% | HS 578T breast 88.8% | NCI/ADR-RES ovarian 88.2% | T-47D breast 90.5% | BT-549 breast 93.8% | MDA-MB-435 melanoma 96% | SW-620 colon 55.8% | MCF7 breast 94.2% | HCT-116 colon 50.5% | HCC-2998 colon 114% | KM12 colon 24.7%
active: RPMI-8226 leukemia -11.6% | OVCAR-3 ovarian 5.73%

CCOC(=O)c1c2c(n3cccc(Cl)c13)C(=O)c1ncccc1C2=O
active: OVCAR-3 ovarian 5.39% | HCT-116 colon 8.41%
inactive: RPMI-8226 leukemia 61.2% | OVCAR-8 ovarian 12% | OVCAR-5 ovarian 84.1% | OVCAR-4 ovarian 23.5% | SK-OV-3 ovarian 54.4% | IGROV1 ovarian 61.9% | HS 578T breast 61.3% | NCI/ADR-RES ovarian 38.3% | T-47D breast 75.9% | BT-549 breast 69.2% | MDA-MB-435 melanoma 79.9% | SW-620 colon 36.4% | MCF7 breast 43.3% | HCC-2998 colon 46% | KM12 colon 46.3%

Cc1ccc2[nH]c(=O)cc(-n3nncc3Cn3c4ccccc4c4ccccc43)c2c1
inactive: RPMI-8226 leukemia 109% | OVCAR-8 ovarian 94.9% | OVCAR-5 ovarian 104% | OVCAR-4 ovarian 98.7% | SK-OV-3 ovarian 91.4% | IGROV1 ovarian 103% | OVCAR-3 ovarian 101% | HS 578T breast 88.4% | NCI/ADR-RES ovarian 99.5% | T-47D breast 106% | BT-549 breast 96.6% | MDA-MB-435 melanoma 100% | SW-620 colon 97.9% | MCF7 breast 99.5% | HCT-116 colon 97.8% | HCC-2998 colon 101% | KM12 colon 103%

CCOc1cccc(/C=N\Nc2nc(=O)cc(C(=O)OC)s2)c1O
inactive: RPMI-8226 leukemia 57.6% | OVCAR-8 ovarian 66.9% | OVCAR-5 ovarian 92.9% | OVCAR-4 ovarian 49.3% | SK-OV-3 ovarian 95.6% | IGROV1 ovarian 61.8% | OVCAR-3 ovarian 29.7% | HS 578T breast 90.4% | NCI/ADR-RES ovarian 32.3% | T-47D breast 37.8% | BT-549 breast 85.4% | MDA-MB-435 melanoma 91.6% | SW-620 colon 79.3% | HCT-116 colon 22% | HCC-2998 colon 78% | KM12 colon 75.3%
active: MCF7 breast 8.66%

Cc1nc(Nc2ccccn2)sc1C(=O)/C=C/c1ccc(Cl)cc1
active: OVCAR-3 ovarian -23.2% | NCI/ADR-RES ovarian 3.2% | MDA-MB-435 melanoma -28.8% | KM12 colon 8.26%
inactive: RPMI-8226 leukemia 12% | OVCAR-8 ovarian 10.1% | OVCAR-5 ovarian 38.7% | OVCAR-4 ovarian 54% | SK-OV-3 ovarian 26.9% | IGROV1 ovarian 13.9% | HS 578T breast 18.5% | T-47D breast 58.1% | BT-549 breast 19% | SW-620 colon 25.2% | MCF7 breast 17.6% | HCT-116 colon 14.3% | HCC-2998 colon 21.6%

COc1c(B(O)O)cccc1-c1nc2ccc3n[nH]c(F)c3c2c2c1CCCC2
inactive: RPMI-8226 leukemia 42.3% | OVCAR-8 ovarian 72% | OVCAR-5 ovarian 105% | OVCAR-4 ovarian 96% | SK-OV-3 ovarian 79% | IGROV1 ovarian 80% | OVCAR-3 ovarian 91% | HS 578T breast 43.9% | NCI/ADR-RES ovarian 79.6% | T-47D breast 106% | MDA-MB-435 melanoma 88.3% | SW-620 colon 59.7% | MCF7 breast 61.5% | HCT-116 colon 43.9% | HCC-2998 colon 116% | KM12 colon 40.7%
active: BT-549 breast 5.08%

COc1ccc(/C=C2\NC(=O)NC2=O)cc1O
inactive: RPMI-8226 leukemia 101% | OVCAR-8 ovarian 98.5% | OVCAR-5 ovarian 108% | OVCAR-4 ovarian 98.8% | SK-OV-3 ovarian 103% | IGROV1 ovarian 107% | OVCAR-3 ovarian 116% | HS 578T breast 109% | NCI/ADR-RES ovarian 102% | T-47D breast 100% | BT-549 breast 94.1% | MDA-MB-435 melanoma 94.7% | SW-620 colon 109% | MCF7 breast 100% | HCT-116 colon 89.3% | HCC-2998 colon 107% | KM12 colon 102%
